Experimental data as given in the supplement of paper PMC3334620.
Whole data set: some 33,000 sequences, median “E-score (-0.5 to 0.5)” near -0.015, cut for the highest 2% near 0.3. Shown is part of a subset that was picked to be rich in the highest values.

biological target: T1, Abf1 (UniProt P14164); assay: PBM E-score (8-mer binding enrichment) (E-score (-0.5 to 0.5)); higher = stronger / more preferred TF binding; settings: protein concentration: 200 nM; construct: GST-full length
T1 sequence: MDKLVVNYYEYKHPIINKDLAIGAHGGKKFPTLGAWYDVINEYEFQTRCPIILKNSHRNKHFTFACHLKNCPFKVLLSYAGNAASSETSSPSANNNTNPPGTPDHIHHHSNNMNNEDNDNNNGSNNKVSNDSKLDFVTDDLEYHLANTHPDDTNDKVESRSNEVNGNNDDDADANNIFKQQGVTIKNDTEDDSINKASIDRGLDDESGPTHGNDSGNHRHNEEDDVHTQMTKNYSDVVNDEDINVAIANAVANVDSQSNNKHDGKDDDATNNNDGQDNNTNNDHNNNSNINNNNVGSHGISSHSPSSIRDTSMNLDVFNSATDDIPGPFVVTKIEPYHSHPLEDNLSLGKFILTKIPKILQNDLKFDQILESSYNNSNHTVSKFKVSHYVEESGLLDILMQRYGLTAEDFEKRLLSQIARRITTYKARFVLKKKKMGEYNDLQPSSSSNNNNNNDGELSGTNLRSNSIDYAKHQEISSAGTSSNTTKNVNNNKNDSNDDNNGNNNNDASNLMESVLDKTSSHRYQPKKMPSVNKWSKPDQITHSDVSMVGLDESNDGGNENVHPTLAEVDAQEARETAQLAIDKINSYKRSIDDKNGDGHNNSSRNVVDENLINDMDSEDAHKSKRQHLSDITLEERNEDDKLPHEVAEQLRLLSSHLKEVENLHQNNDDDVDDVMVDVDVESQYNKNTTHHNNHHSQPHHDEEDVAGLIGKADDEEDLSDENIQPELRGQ
Procedure: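 Universal 'all 10-mer' protein binding microarrays (Agilent AMADID 015681) probed with GST-tagged S. cerevisiae TFs (full-length or DBD) made by in vitro transcription/translation (PURExpress), about 100-200 nM. Bound TF was detected with fluorescent anti-GST. Each ungapped 8-mer (which stands for itself and its reverse complement) is scored by the PBM enrichment score (E-score), a modified Wilcoxon-Mann-Whitney statistic from -0.5 to +0.5, computed with the Universal PBM Analysis Suite. Scale: above 0.35 generally sequence-specific binding.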

Row | Sequence | PBM E-score
1 | AGATCGCA | 0.0409
2 | CAGCTTTC | -0.00915
3 | TCTTCTCA | 0.0808
4 | CGTCACGA | 0.336
5 | CACGTGCA | 0.139
6 | CCCCATGA | -0.167
7 | AGATCAAT | 0.12
8 | CAGTCGGG | 0.0146
9 | ATCATCGG | 0.116
10 | AAGTGCCA | -0.105
11 | ACGAAGTA | 0.169
12 | ACTTCGTA | 0.297
13 | AACGTGAG | 0.0297
14 | ACACGATA | 0.295
15 | AATATCAA | 0.0238
16 | AACTAGAG | -0.159
17 | GCACCGTA | 0.0841
18 | GTTAGCGA | 0.32
19 | ACTCCCAT | -0.029
20 | TCCGTACA | 0.368
21 | GATGACAA | 0.369
22 | CAGCCGTA | 0.192
23 | ACACCCGT | -0.04
24 | GAATGACC | 0.0136
25 | ACGACGGA | 0.251
26 | TATACGAA | 0.368

Row | Sequence | PBM E-score
27 | GCCACTAA | -0.149
28 | AGGATATC | 0.24
29 | CAACCTCA | -0.0877
30 | ACCGTACA | 0.327
31 | CGCATCAA | 0.081
32 | ACCACTAA | -0.0853
33 | CGTCACTC | 0.173
34 | CATCGTCC | 0.137
35 | ACACGTGA | 0.237
36 | CACCGTAA | 0.101
37 | GATTGGGA | -0.197
38 | CGTCTCTC | 0.162
39 | AATGATCG | 0.232
40 | CTTGGGGC | -0.247
41 | ACACGGCA | 0.294
42 | AATGACAA | 0.397
43 | AATGTACG | 0.192
44 | ATTTTTGC | 0.113
45 | ACGTACGA | 0.335
46 | ACATACCT | -0.0525
47 | CGTTAGTC | 0.00116
48 | ACTTACGC | -0.0756
49 | GTCCTATA | -0.0768
50 | GTGACACA | 0.343
51 | GGCCCTTA | -0.233
52 | AGATAATA | 0.107

Row | Sequence | PBM E-score
53 | CGGTATCA | 0.204
54 | ATGACAGG | -0.0297
55 | CGATAACA | 0.106
56 | GCTGGTTA | -0.0104
57 | ATATATCA | 0.311
58 | CGATGATA | 0.305
59 | AATCGTAA | 0.145
60 | CCCGTGCA | 0.0856
61 | CAGACCTC | 0.00051
62 | CAGCTCCA | -0.238
63 | CCACGATA | 0.143
64 | GGGCGCGA | 0.0618
65 | ACCGTAAG | 0.226
66 | AAATGACC | 0.215
67 | ATGGGGTA | -0.00916
68 | GCTATGCA | -0.102
69 | CTCGTTGA | 0.0588
70 | GGTTCGTA | 0.14
71 | GGTACAGA | 0.00644
72 | GCCATCAC | -0.121
73 | TGTGTGAA | -0.234
74 | GCGATTTA | 0.114
75 | GCTTGCGA | 0.0664
76 | AACATCAG | 0.0871
77 | GCCACTTA | -0.0218
78 | ATTTATGA | 0.229

Row | Sequence | PBM E-score
79 | AATTGAAG | -0.0559
80 | ATGCAGCG | -0.174
81 | TATTACGA | 0.311
82 | CGTGTGGC | 0.0664
83 | TATTTCGA | 0.272
84 | TACGAATA | 0.25
85 | ATCTGAAG | -0.1
86 | ATTTTACG | 0.322
87 | CAAACGGG | -0.0186
88 | AGATGACA | 0.316
89 | AGCACTTG | -0.314
90 | AGACTTCA | -0.0675
91 | GCGTACTA | -0.0501
92 | AGCGATAC | 0.202
93 | CGATACCA | 0.018
94 | ATCATTCA | 0.278
95 | CTCATCAA | 0.192
96 | AGCAGGCA | -0.114
97 | AAAATGAA | 0.056
98 | GCAATTCA | -0.0514
99 | GCCTACCC | -0.25
100 | ACACTACA | 0.169
101 | AATGACGT | 0.125
102 | AGTATTTA | 0.152
103 | GCCCCTTA | -0.138
104 | AACGACGT | 0.19

Row | Sequence | PBM E-score
105 | TAATGAGA | 0.0631
106 | ACGACGAT | 0.315
107 | AGTGTGGA | -0.0464
108 | CTGACACC | -0.0573
109 | TTAGCCAA | -0.00286
110 | CGGCCAAC | -0.133
111 | ACTTCGTC | 0.227
112 | ATTATGCA | -0.114
113 | GGATATCA | 0.247
114 | GCGCAACA | -0.123
115 | GATCACCC | 0.261
116 | CTCACTTA | 0.14
117 | AAGCGGGC | -0.381
118 | ATTGATAG | -0.0465
119 | CGAGCGGC | -4e-05
120 | ACATATCC | 0.236
121 | GATGTCCC | 0.209
122 | CTGGTAAA | -0.16
123 | ACGTTCAA | 0.155
124 | CGTACGTA | 0.266
125 | CTGATCAA | -0.114
126 | TGGTATAA | 0.0711
127 | GCAGACCC | -0.286
128 | GAATCGTC | 0.239
129 | AGACAGTG | -0.0919
130 | GTACGGCA | 0.222

Row | Sequence | PBM E-score
131 | AGTGATAT | 0.442
132 | ATTAAGCC | 0.0493
133 | CGTCTTTC | 0.0707
134 | GGACGTCA | 0.0888
135 | ACAGGGGG | -0.357
136 | CATACGAC | 0.333
137 | CGTTCGTA | 0.345
138 | GTTAACGA | 0.252
139 | AACGGTGA | 0.135
140 | ATCACTTA | 0.355
141 | CGGCAGAG | -0.193
142 | CTGCCCTA | -0.132
143 | GAAAACTA | -0.0964
144 | GGTAATAC | 0.099
145 | ACGTATGA | 0.332
146 | GTGATCTA | 0.407
147 | CATGATCG | 0.0839
148 | GAACTTCC | -0.12
149 | AATACGAC | 0.278
150 | CGTGAGTC | 0.0135
151 | CACGTCTA | 0.166
152 | GTTCTTCA | 0.117
153 | AATGATTA | 0.273
154 | AAAGGGAA | -0.0729
155 | ACAGTTGA | -0.00384
156 | AGTCATTA | 0.037

Row | Sequence | PBM E-score
157 | CTCTCTGA | -0.149
158 | TCGTGGAA | 0.336
159 | CACGGTGC | 0.0971
160 | ACAGTTTA | -0.0111
161 | AGTCACTA | 0.315
162 | CCGTATAA | 0.418
163 | ATCACTCG | 0.31
164 | ATCATCAC | 0.393
165 | AATCACGG | 0.213
166 | CTCGTCAG | 0.182
167 | AACGACAC | 0.238
168 | GCGTGATA | 0.353
169 | CGTCATTA | 0.327
170 | ATGACACC | 0.187
171 | CTACGGTA | 0.138
172 | ATGGCGAG | 0.0386
173 | CTTTCGTA | 0.376
174 | AATGATGT | 0.325
175 | AGCACGAA | 0.217
176 | GTCGTGTA | 0.239
177 | AAGATGAG | 0.00927
